Assay outcomes (PubChem)
The list is not random: actives were taken first. Their share in the collection is about 2%.
Rin1 Abl inh: blocks binding of human Rin1 to Abl; P00519+Q13671; TR-FRET Rin1/Abl binding, biochemical; inhibition, % at 7.35 µM; hit rate 0.4% among 360,000; in the data active means inhibition above about 5%, passing the limit was not always enough
Target sequence (P00519 whole entry, looked up): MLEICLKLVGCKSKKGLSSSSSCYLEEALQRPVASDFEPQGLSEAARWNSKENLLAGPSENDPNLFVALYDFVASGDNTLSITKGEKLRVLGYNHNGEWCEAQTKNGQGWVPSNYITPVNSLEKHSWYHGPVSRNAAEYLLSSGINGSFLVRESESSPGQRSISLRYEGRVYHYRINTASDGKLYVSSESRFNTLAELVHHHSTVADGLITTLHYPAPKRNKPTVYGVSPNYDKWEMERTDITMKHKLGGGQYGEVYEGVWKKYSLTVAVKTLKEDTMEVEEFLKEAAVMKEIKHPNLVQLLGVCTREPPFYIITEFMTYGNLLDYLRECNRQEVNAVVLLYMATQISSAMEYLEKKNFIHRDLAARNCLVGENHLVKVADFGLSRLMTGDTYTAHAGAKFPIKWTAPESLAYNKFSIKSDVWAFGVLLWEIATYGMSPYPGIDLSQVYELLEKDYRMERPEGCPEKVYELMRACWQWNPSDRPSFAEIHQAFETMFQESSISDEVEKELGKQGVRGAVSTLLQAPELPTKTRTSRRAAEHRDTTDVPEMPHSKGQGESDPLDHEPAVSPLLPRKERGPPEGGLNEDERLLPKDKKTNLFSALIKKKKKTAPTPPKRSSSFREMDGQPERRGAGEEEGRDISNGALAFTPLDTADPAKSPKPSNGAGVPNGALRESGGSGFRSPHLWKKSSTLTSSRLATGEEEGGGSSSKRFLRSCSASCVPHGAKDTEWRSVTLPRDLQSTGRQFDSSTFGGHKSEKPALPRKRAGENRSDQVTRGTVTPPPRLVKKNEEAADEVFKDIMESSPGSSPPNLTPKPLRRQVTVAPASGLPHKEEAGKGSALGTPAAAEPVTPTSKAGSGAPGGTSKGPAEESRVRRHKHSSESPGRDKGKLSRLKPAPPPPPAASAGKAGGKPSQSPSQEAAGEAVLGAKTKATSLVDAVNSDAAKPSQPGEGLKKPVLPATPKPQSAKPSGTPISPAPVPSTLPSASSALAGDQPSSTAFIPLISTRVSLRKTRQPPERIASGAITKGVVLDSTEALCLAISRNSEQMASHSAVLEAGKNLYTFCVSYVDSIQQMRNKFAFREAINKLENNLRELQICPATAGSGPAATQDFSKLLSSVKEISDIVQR
Target sequence (Q13671 whole entry, looked up): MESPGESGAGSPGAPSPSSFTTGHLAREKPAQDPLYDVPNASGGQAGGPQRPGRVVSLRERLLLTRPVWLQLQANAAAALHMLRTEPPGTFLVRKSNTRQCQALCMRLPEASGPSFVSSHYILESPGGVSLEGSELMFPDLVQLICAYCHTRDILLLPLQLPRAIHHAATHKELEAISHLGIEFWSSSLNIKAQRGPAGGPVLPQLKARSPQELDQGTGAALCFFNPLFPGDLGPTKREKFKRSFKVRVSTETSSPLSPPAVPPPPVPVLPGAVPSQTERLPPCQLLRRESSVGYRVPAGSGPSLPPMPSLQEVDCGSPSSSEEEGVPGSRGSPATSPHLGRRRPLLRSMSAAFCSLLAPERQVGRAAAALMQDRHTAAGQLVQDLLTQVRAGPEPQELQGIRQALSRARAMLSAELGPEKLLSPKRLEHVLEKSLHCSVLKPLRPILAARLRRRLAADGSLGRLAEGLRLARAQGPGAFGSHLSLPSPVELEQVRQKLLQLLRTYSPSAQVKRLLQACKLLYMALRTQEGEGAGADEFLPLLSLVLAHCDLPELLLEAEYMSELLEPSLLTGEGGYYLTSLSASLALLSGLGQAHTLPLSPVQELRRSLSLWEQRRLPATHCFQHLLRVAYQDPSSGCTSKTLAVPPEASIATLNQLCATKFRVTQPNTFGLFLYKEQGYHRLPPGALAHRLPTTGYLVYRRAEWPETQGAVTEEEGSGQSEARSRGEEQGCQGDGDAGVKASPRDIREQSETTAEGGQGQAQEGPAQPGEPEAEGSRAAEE
LEDGF integ inh: blocks HIV-1 LEDGF/p75-dependent DNA integration; inhibition, % at 3.7 µM; hit rate 0.64% among 370,000; AID 743269; TR-FRET IN-LEDGF/p75 DNA integration, Eu/Cy5;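 active means inhibition above the screen-wide mean plus 3 SD, cut at about 13% in these data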;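 further: signal is the Cy5 over europium emission ratio at 671 and 618 nm; 0% = plate median of compound wells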
UHRF1 binding: blocks human UHRF1 binding to methylated DNA | UHRF1 binding to methylated oligo, TR-FRET | hit rate 0.75% among 370,000 | inhibition, % at 4.4 µM; in the data active means inhibition above about 21%;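 further: UHRF1 SRA domain binding a hemimethylated CpG hairpin DNA probe; 0% = median of test compound wells and 100% = reference inhibitor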
TCR CD3 inh: human TCR-CD3 binding inhibition. hit rate 0.37% among 360,000. TAMRA-labeled TCR probe fluorescence, biochemical. AID 651800. inhibition, % at 9.4 µM; in the data active means inhibition above about 19%;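 further: recombinant mutant TCR 2C K166C tagged with TAMRA read by polarization; 0% = receptor in buffer alone and 100% = receptor with positive control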
MBD2 DNA inh: MBD2-methylated oligo binding inhibition; Q9UBB5; TR-FRET, MBD2 binding to methylated oligonucleotide; inhibition, % at 4.4 µM; hit rate 0.31% among 370,000; AID 686964; in the data active means inhibition above about 13%
Active calls of the source: *; . = no result given.

SMILES	Rin1 Abl inh	LEDGF integ inh	UHRF1 binding	TCR CD3 inh	MBD2 DNA inh
CC1(C)CC(=O)C=C(NC2CCCCC2)C1	3	3	2	4	0
O=C(Oc1ccc(/C=N/NC(=O)c2ccccc2O)cc1)c1ccccc1	-5	-2	1	1	0
Cc1ccc2nc(-c3ccccc3)c(CN3CCN(c4ccccc4F)CC3)n2c1	0	0	23*	12	-1
COc1ccc(-c2nc3c(c(SCC(=O)Nc4cccc(O)c4)n2)Cc2c(CO)cnc(C)c2O3)cc1	0	14*	-1	16	1
CCN(C(=O)c1nn(-c2ccc(OC)cc2)c(=O)c2c1c1ccccc1n2C)c1ccc(OC)cc1	-3	-1	22*	8	7
Cc1ccc(OCC(=O)NNC(=O)c2cccnc2)cc1	1	4	27*	1	8
CC(C)(C)c1ccc(-c2noc(-c3ccc4c(c3)CCO4)n2)cc1	-4	0	25*	-2	0
CC(Sc1ccccc1)C(=O)Nc1cccc(N(C)S(C)(=O)=O)c1 (stereo not drawn)	1	-1	23*	-4	-5
CCc1ccc(Nc2ncc3c(n2)CC(C)(C)CC3=O)cc1	-4	3	42*	1	-5
NC(=O)C[n+]1ccc(/C=N/O)cc1	-4	2	26*	-8	6
Cn1c(=O)c2c(ncn2CC(=O)N2CCN(S(=O)(=O)c3ccc(Cl)cc3)CC2)n(C)c1=O	7	1	0	6	5
CN(CCc1cnn(C)c1)C(=O)CCc1nnc(CCCc2ccccc2)o1	0	1	48*	-7	-3
N#Cc1cnn2c(=O)[nH]cnc12	1	-1	-1	4	4
CCCCC1CCC(c2nc(-c3ccccn3)no2)CC1 (stereo not drawn)	-4	3	2	-1	1
C/C(CC(=O)Nc1ccc(N(C)C)cc1)=N\NC(=O)Cc1csc(N)n1	1	21*	-9	7	-2
COc1ccccc1OCc1ccc(C(=O)N(C)C)o1	0	1	1	-2	-2
Brc1ccc(-c2cnc(-c3cccs3)o2)cc1	0	3	21*	2	7
Cc1nc2sc(C(c3ccco3)N3CCN(c4ccccc4)CC3)c(O)n2n1 (stereo not drawn)	-1	-2	6	1	3
COc1ccc(-c2nnc(SCC(=O)N(C)C3CCS(=O)(=O)C3)n2CC(C)C)cc1 (stereo not drawn)	-4	-3	-1	5	-1
CCCn1nc(NC(=O)C(C)(C)C)c2cc3cc(OC)ccc3nc21	0	-4	0	2	5
COc1ccc(CCC(=O)Nc2ccc(N3CCOCC3)cc2)cc1	-4	4	31*	-2	13
Cc1cc(-c2nc(-c3ccc(C(C)(C)C)cc3)no2)no1	4	2	0	3	-2
COc1ccc(S(=O)(=O)Nc2ccc3c(c2)C(=O)N([C@@H](C)CO)C[C@@H](C)[C@H](CN(C)C(=O)CCCN(C)C)OCCCC[C@H](C)O3)cc1	1	-2	29*	3	-4
CC1CCN(S(=O)(=O)c2ccc3c(c2)c(=O)c(C(=O)N2CCCCC2)cn3C)CC1	2	-3	73*	3	-2
CC1CCN(Cc2nnnn2CCCC(=O)NCCc2cnn(C)c2)CC1	-2	-3	0	-1	1
SMILES	Rin1 Abl inh	LEDGF integ inh	UHRF1 binding	TCR CD3 inh	MBD2 DNA inh
COc1ccc(CC(=O)NCc2ccc3c(c2)cc(C)n3C)cc1OC	-10	4	1	8	4
OC(CC#CCN1CCCC1)(c1ccccc1)c1ccccc1	-3	4	22*	-7	-2
C[C@@H](NC(=O)CN1C(=O)c2ccccc2S1(=O)=O)c1ccccc1	3	0	4	-4	4
CCNC(=O)COC(=O)/C=C/c1cccc([N+](=O)[O-])c1	2	-2	-2	-2	-3
O=C(Nc1ccc(Cl)c(Cl)c1)c1ccc(Cl)c(Cl)c1	0	2	4	-1	4
CCOc1ccc(NC(=O)C2CC(=O)N(CCc3ccccc3)C2)cc1OC (stereo not drawn)	2	0	24*	-2	-1
COc1cc(OC)c(OC)cc1/C=C/c1ccnc2ccccc12	5	1	-2	1	-1
O=C(C[C@@H]1C/C=C\C[C@H](NC(=O)OCC2c3ccccc3-c3ccccc32)C(=O)OC[C@H]2CCCN2C1=O)NCCO	-5	.	.	.	.
COCCNC(=O)C(c1ccc(F)cc1)N(C(=O)CCC(=O)Nc1nccs1)c1ccc(C)cc1 (stereo not drawn)	3	4	21*	5	-1
O=C(COC(=O)CCc1c[nH]c2ccccc12)NCc1ccc2c(c1)OCO2	2	3	64*	5	-1
COc1ccc(CCC(=O)OCC(=O)NCc2ccc3c(c2)OCO3)cc1	4	-1	-3	-1	1
COc1cc(NC(=O)CSc2nnnn2Cc2ccc3c(c2)OCO3)cc(OC)c1	0	4	24*	2	13
COC(=O)[C@@]12C[C@@H](CC(=O)N3CCCCC3)C(=O)N(Cc3cccc4ccccc34)C1=CCC(C)(C)C2	.	2	0	4	1
O=C(N[C@@H](Cc1ccccc1)C(=O)NCc1ccc(F)cc1)C1CCNCC1	-1	-1	0	7	3
COc1ccc2c(c1)[C@@]1(NCCc3c1[nH]c1ccc(OC)cc31)C(=O)N2	.	6	2	.	1
Cc1c(C(=O)Nc2cccc([N+](=O)[O-])c2)cnn1-c1ccccc1	0	4	0	3	3
COc1ccccc1Sc1nc(-c2ccccc2)ncc1OC	-1	4	48*	8	-3
N#CC(=Cc1ccc(O)cc1)C(N)=C(C#N)C#N	-21	-2	0	-2	-4
CCN(CC)C(=O)CC[C@H]1CC[C@]2(CCCN(C(=O)c3ccco3)C2)O1	.	-2	0	.	3
O=C(C[n+]1cc(-c2ccc(F)cc2)n2c1CCC2)Nc1nc(-c2ccccc2)cs1	-1	-4	44*	-4	-2
Cc1ccccc1N1C(=O)CC(N(O)c2ccccc2)C1=O (stereo not drawn)	0	6	-3	8	0
C=CCNS(=O)(=O)NC(=O)C1=C(N2CCCC2)COC1=O	4	1	0	-5	1
CCOc1cc(NCCN2CCOCC2)c([N+](=O)[O-])cc1OCC	-14	1	24*	6	-22
C[C@@H]1CCCCO[C@H](CN(C)C(=O)C2CCCCC2)[C@@H](C)CN([C@H](C)CO)C(=O)c2cc(N(C)C)ccc2O1	1	-3	50*	-2	1
Cc1sc2nc(COC(=O)c3c(F)cccc3F)[nH]c(=O)c2c1C	-1	-1	38*	0	4
COC(=O)c1ccc(CN(c2ccccc2Cl)S(C)(=O)=O)cc1	8	-4	30*	2	-5
